# According to the supplement of paper PMC8728848:
# About 410 targets per protein were measured; listed, in parts, are those with the strongest signals and a random draw of the rest.
# B1: UDA (Urtica dioica), P11218 (protein)
# chain: MMMRFLSAVVIMSSAMAVGLVSAQRCGSQGGGGTCPALWCCSIWGWCGDSEPYCGRTCENKCWSGERSDHRCGAAVGNPPCGQDRCCSVHGWCGGGNDYCSGSKCQYRCSSSVRGPRVALSGNSTANSIGNVVVTEPLFDQMFSHRKDCPSQGFYSYHSFLVAAESFPAFGTIGDVATRKREVAAFLAHISQATSGERSDVENPHAWGLCHINTTTVTENDFCTSSDWPCAAGKKYSPRGPIQLTHNFNYGLAGQAIGEDLIQNPDLVEKDPIISFKTALWFWMSQHDNKPSCHDIVLNANSAANRIPNKGVIGNIISRAFGHDDFAVRSSSIGFYKRYCDMLGVSYGHDLKYWFDNTPSSEFQRIQMRVAA
# Experiments:
# Assay in all cases: glycan array binding signal (z-score within array); higher = stronger binding
# Conditions in all cases: glycan notation: IUPAC condensed, linker removed
# [1] = target: Neu5Ac(a2-6)Gal(b1-4)GlcNAc(b1-2)Man(a1-3)Man(b1-4)GlcNAc(b1-4)GlcNAc
# Outline: (§1)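 The Consortium for Functional Glycomics database supplied 3228 glycan arrays, of which those lacking an available protein sequence were dropped. The binding signal, a within-array Z-score, was averaged across arrays of the same protein sequence and across linkers. Negative scores can be read as non-binding.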
# [2] = target: Neu5Ac(a2-6)Gal(b1-4)GlcNAc(b1-2)Man(a1-3)[GlcNAc(b1-4)][Neu5Ac(a2-6)Gal(b1-4)GlcNAc(b1-2)Man(a1-6)]Man(b1-4)GlcNAc(b1-4)GlcNAc
# Outline: as §1
# [3] = target: Neu5Ac(a2-6)Gal(b1-4)GlcNAc(b1-2)Man(a1-3)[Man(a1-6)]Man(b1-4)GlcNAc(b1-4)GlcNAc
# Outline: as §1
# [4] = target: Neu5Gc(a2-8)Neu5Gc(a2-3)Gal(b1-4)GlcNAc
# Outline: as §1
binder,measurement,setting,value
B1,glycan array binding signal (z-score),[1],1.69
same,glycan array binding signal (z-score),[2],-0.179
same,glycan array binding signal (z-score),[3],4.09
same,glycan array binding signal (z-score),[4],-0.107
